12-LOX inh: ALOX12 (human) lipoxygenase inhibition; P18054; purified 12hLO, xylenol orange hydroperoxide absorbance; Potency, µM (top dose mostly 108 µM), usual class: inhibitors; 580,000 compounds, 1.1% hits
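Purified human 12hLO (150 nM final) in 25 mM Hepes, 0.01% Triton X-100, pH 7.0 was preincubated 15 min at room temperature with compound. Then 40 uM arachidonic acid was added, 30 min. Hydroperoxide was read by Fe-XO absorbance ratio 573/405 nm.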
DT40 TDP1 no CPT: qHTS for Inhibitors of human tyrosyl-DNA phosphodiesterase 1 (TDP1): qHTS in cells in absence of CPT. DT40 Tdp1-/- hTDP1 cells, no CPT, ATP luminescence, 48 h. Potency, µM (series often up to 46.2 µM), usual class: inhibitors. 420,000 compounds, 15% hits. AID 686978, 2013; note: nearly all actives have a fitted effect of over 55% in size
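Chicken DT40 Tdp1-/- cells complemented with human TDP1, screened without camptothecin (DMSO vehicle only), 400 cells/well. Compounds pin-transferred, cells incubated at 37 °C for at least 48 hr. Growth read as ATP-dependent luminescence (CellTiter-Glo, 30 min at RT).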
RORgamma inh: ROR gamma (mouse) transcription inhibition | P51450 | Potency, µM (series often up to 53.6 µM), hits mostly inhibitors | 310,000 compounds, 5.4% hits | Drosophila S2 Gal4-RORgamma UAS-luciferase reporter, 20 h; note: nearly all actives have a fitted effect of over 60% in size
Target sequence (P51450 whole entry, looked up, the tested form may be a part): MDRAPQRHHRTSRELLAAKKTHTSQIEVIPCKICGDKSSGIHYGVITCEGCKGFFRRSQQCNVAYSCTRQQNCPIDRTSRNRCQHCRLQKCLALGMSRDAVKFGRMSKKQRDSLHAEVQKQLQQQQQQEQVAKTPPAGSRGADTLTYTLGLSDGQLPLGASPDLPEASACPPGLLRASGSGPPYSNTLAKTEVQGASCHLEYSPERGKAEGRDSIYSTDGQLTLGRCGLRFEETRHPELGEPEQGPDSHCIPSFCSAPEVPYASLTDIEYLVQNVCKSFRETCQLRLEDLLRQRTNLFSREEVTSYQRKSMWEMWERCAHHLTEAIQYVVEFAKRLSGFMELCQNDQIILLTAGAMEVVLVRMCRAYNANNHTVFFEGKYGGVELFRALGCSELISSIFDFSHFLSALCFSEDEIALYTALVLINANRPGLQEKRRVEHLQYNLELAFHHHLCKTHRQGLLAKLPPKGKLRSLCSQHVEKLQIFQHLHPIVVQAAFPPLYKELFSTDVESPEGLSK
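In this cell-based reporter format, copper sulfate (700 uM final) drives Gal4–ROR gamma fusion expression from a metallothionein promoter in Drosophila Schneider cells; compounds preincubated 1 hr, reporter read after 20 hr at ambient temperature.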
TDP1 cell CPT: DT40-hTDP1 cell growth loss with CPT; Potency, µM (highest dose often 46.2 µM), usual class: inhibitors; 420,000 compounds, 12% hits; chicken DT40 Tdp1-/-;hTDP1 cells + 20 nM CPT, ATP luminescence, 48 h; note: nearly all actives have a fitted effect of over 55% in size
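Cell growth measured by CellTiter-Glo luminescence after a minimum 48 h, 37 C compound exposure with 20 nM CPT in Tdp1-knockout DT40 cells stably expressing hTDP1, seeded 400/well; qHTS titration format.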
VP16 counter: inhibits Gal4-VP16 luciferase reporter, ROR gamma counter-screen. Potency, µM (doses to about 53.6 µM), usual class: inhibitors. 310,000 compounds, 3.5% hits. Drosophila S2 Gal4-VP16 UAS-luciferase, luminescence, 20 h;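 note: Gal4-VP16 expression switched on by copper sulfate through the metallothionein promoter; nearly all actives have a fitted effect of over 50% in size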
ELG1 DNA repair: blocks ELG1-dependent DNA repair in HEK293T cells; HEK293T ELG1-luciferase reporter, luminescence, 16 h; DNA damage induced by 5-fluorouridine; Potency, µM (highest dose often 46.1 µM), usual class: inhibitors; 330,000 compounds, 2.3% hits; note: nearly all actives have a fitted effect of over 55% in size
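In this reporter screen, reduction of luminescence relative to DMSO vehicle indicated activity. Compounds and 5-fluorouridine were added together to 2,000 cells per well, incubated for 16 hr at 37 °C, then developed with ONE-Glo.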
A number is an active result. This is a sample that favours compounds with a hit; in the whole collection about 15% have one here. Calls come from the whole dose curve; as a rule, active = well fitted curve in the direction sought with a large enough effect; inconclusive = small, poorly fitted or top-dose-only effect, or another doubt; inactive = no such curve, though single readings can be large; an effect the other way counts as inactive or inconclusive.

How did Oc1[nH]c2ccccc2c1N=Nc1ccccn1 do in these assays?
12-LOX inh: inconclusive; DT40 TDP1 no CPT: inactive; TDP1 cell CPT: inactive

Results for COC(=O)Cc1c(CSc2ccccc2)oc2ccc(O)c(CN(C)C)c12 ?
12-LOX inh: inactive; DT40 TDP1 no CPT: inconclusive; RORgamma inh: inactive; TDP1 cell CPT: inactive; VP16 counter: inactive; ELG1 DNA repair: inactive

Results for CCOC(=O)c1c(C)[nH]c(C(C)=NNC(=O)c2cccs2)c1C ?
12-LOX inh: inactive; DT40 TDP1 no CPT: 6.5µM; TDP1 cell CPT: 12µM; ELG1 DNA repair: inconclusive

How did Cc1ccc(Cc2c(-c3ccc(Cl)cc3)nc3ccc(Br)cn23)cc1 do in these assays?
12-LOX inh: inconclusive; DT40 TDP1 no CPT: 26µM; TDP1 cell CPT: 16µM

What do the screens show for `CC1CCN(C(=O)c2cc3ccc(C(C)C)cc3[nH]2)CC1`?
12-LOX inh: inactive

What do the screens show for `O=C(COc1ccc(Br)cc1)N1CCN(c2ccc([N+](=O)[O-])c(N3CCCCC3)c2)CC1`?
12-LOX inh: inactive; DT40 TDP1 no CPT: 21µM; RORgamma inh: inconclusive; TDP1 cell CPT: inconclusive; VP16 counter: inactive; ELG1 DNA repair: inactive

What do the screens show for `O=C(c1cccnc1)N(Cc1ccccc1)Cc1cc2ccccc2[nH]c1=O`?
12-LOX inh: inactive

How did FC(F)(F)c1cccc(-c2ccc(CNC3CC3)o2)c1 do in these assays?
12-LOX inh: inactive

Results for O=C(Cc1ccc(S(=O)(=O)N2CCCCC2)cc1)NCc1ccc(Cl)cc1 ?
12-LOX inh: inactive; DT40 TDP1 no CPT: inactive; TDP1 cell CPT: 29µM; ELG1 DNA repair: inactive

How did C#CC1(O)CCC2C3CCc4cc(O)cc(C)c4C3CCC21C (stereo not drawn) do in these assays?
12-LOX inh: inconclusive; DT40 TDP1 no CPT: inconclusive; TDP1 cell CPT: 16µM

How did CC[C@@]1(C(=O)OC)N[C@H](CN(C)C(=O)c2ccc(C)cc2)[C@@H]2C(=O)N(Cc3ccccc3)C(=O)[C@@H]21 do in these assays?
12-LOX inh: inactive; DT40 TDP1 no CPT: inactive; TDP1 cell CPT: inactive; ELG1 DNA repair: inactive

What do the screens show for `Cc1nc(C)c(/C(O)=C/c2nc3ccccc3oc2=O)s1`?
12-LOX inh: inactive; DT40 TDP1 no CPT: 10µM; RORgamma inh: inactive; TDP1 cell CPT: 8.2µM; VP16 counter: inactive; ELG1 DNA repair: inactive

Results for COC(=O)c1cc(NC(=O)c2sc3ncn(Cc4cccc(F)c4)c(=O)c3c2C)cc(C(=O)OC)c1 ?
12-LOX inh: inactive; DT40 TDP1 no CPT: inconclusive; TDP1 cell CPT: inactive

Results for CCCSc1ccc([C@H]2N[C@@](C)(C(=O)OC)[C@H]3C(=O)N(C)C(=O)[C@@H]23)cc1 ?
12-LOX inh: inconclusive; DT40 TDP1 no CPT: inactive; TDP1 cell CPT: inactive; ELG1 DNA repair: inactive

How did CN(C(=O)C1CCCCN1S(=O)(=O)c1ccccc1)c1ccccc1 (stereo not drawn) do in these assays?
12-LOX inh: inactive; DT40 TDP1 no CPT: inconclusive; TDP1 cell CPT: inconclusive; ELG1 DNA repair: inactive

How did COc1ccccc1-c1cc(C(=O)N2CCN(S(=O)(=O)c3ccc(C)cc3)CC2)[nH]n1 do in these assays?
12-LOX inh: inactive; DT40 TDP1 no CPT: inconclusive; RORgamma inh: inactive; TDP1 cell CPT: 23.1µM; VP16 counter: inactive; ELG1 DNA repair: inconclusive

Results for CN1C(=O)[C@@](O)(c2cn(C)c3ccccc23)c2ccccc21 ?
12-LOX inh: inactive; DT40 TDP1 no CPT: inactive; TDP1 cell CPT: inactive

What do the screens show for `O=C(CCN1C(=O)C2CC=CCC2C1=O)Nc1nc(-c2ccc(F)c(F)c2)cs1` (stereo not drawn)?
12-LOX inh: inactive; DT40 TDP1 no CPT: inactive; TDP1 cell CPT: 13µM; ELG1 DNA repair: inconclusive

Results for O=C(CCc1nc(-c2ccncc2)no1)Nc1ncc(Cc2ccccc2)s1 ?
12-LOX inh: inactive

Results for Cn1nnc(NC(=S)NC(=O)c2cc(Cl)ccc2Cl)n1 ?
12-LOX inh: inconclusive; DT40 TDP1 no CPT: inactive; RORgamma inh: 0.79µM; TDP1 cell CPT: inactive; VP16 counter: 2µM; ELG1 DNA repair: inactive

What do the screens show for `COc1cccc(C(=O)CN2CCN(S(=O)(=O)c3ccc(Cl)cc3)CC2)c1`?
12-LOX inh: 56.2µM; DT40 TDP1 no CPT: inconclusive; TDP1 cell CPT: inconclusive

How did CN1CCN(CCCNC(=O)C2CCc3sc(C(=O)N4CCCCCC4)cc3C2)CC1 (stereo not drawn) do in these assays?
12-LOX inh: inactive

How did O=C(CCNC(=O)N1CC(=O)Nc2ccccc21)NCc1ccccc1Cl do in these assays?
12-LOX inh: inactive; DT40 TDP1 no CPT: 13µM; TDP1 cell CPT: inconclusive

What do the screens show for `CCOC(=O)c1[nH]c2ccc(OCC)cc2c1NC(=O)CN1CCN(c2ccccc2)CC1`?
12-LOX inh: inactive; DT40 TDP1 no CPT: inconclusive; RORgamma inh: inconclusive; TDP1 cell CPT: 21µM; VP16 counter: inactive; ELG1 DNA repair: inconclusive

How did COc1ccc(S(=O)(=O)Nc2cc(Cl)ccc2OC)cc1 do in these assays?
12-LOX inh: inactive; DT40 TDP1 no CPT: 2.3µM; RORgamma inh: inactive; TDP1 cell CPT: 2.3µM; VP16 counter: inactive; ELG1 DNA repair: inconclusive

How did Cc1ccc(S(=O)(=O)NCc2ccc(N3CCN(C(=O)OC(C)(C)C)CC3)cc2)cc1 do in these assays?
12-LOX inh: inactive; DT40 TDP1 no CPT: 16.4µM; RORgamma inh: inconclusive; TDP1 cell CPT: 13µM; VP16 counter: inconclusive; ELG1 DNA repair: inactive

How did COc1ccc(OC)c(/C=N/NC(=O)c2ccc(N(C)S(=O)(=O)c3ccccc3)cc2)c1 do in these assays?
12-LOX inh: inactive; DT40 TDP1 no CPT: inconclusive; RORgamma inh: inactive; TDP1 cell CPT: inactive; VP16 counter: inactive; ELG1 DNA repair: inactive

Bioassay records deposited in PubChem by National Center for Advancing Translational Sciences (NCATS).
